Only a selection was taken, and hits are over-represented in it overall.
14-3-3g Raf: modulators of 14-3-3 gamma protein binding, primary screen, biochemical, fluorescence polarization; 14-3-3 protein gamma (Homo sapiens), P61981; FP, 14-3-3gamma / TMR-pS259-Raf peptide binding; inhibition, % at 40 µM; actives 0.19% (n = 160,000); in the data active = inhibition above about 30%;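 also: 0% = protein plus tracer without compound and 100% = blank with tracer alone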
Target sequence (P61981 whole entry, looked up): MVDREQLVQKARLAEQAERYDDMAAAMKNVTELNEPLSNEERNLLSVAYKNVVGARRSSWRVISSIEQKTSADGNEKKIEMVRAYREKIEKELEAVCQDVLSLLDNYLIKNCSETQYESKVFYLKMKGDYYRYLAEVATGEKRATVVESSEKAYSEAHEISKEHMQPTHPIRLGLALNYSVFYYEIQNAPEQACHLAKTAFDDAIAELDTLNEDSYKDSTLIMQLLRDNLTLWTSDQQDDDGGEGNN
An asterisk follows results filed as active; + = active, no number; ! = not active in a repeat.

SMILES | 14-3-3g Raf
N#Cc1ccc(NC(=O)c2ccc(-c3ccccc3)cc2)cc1 | 12
O=C(CSc1nccn1-c1cccc(Cl)c1)NC1CCCCC1 | -4
CC(C(=O)N1CCOCC1)N1C(=O)c2ccccc2C1=O (centres undefined) | -5
CSc1ccccc1N=Cc1nc(-c2ccccc2)oc1O | 3
O=C(Oc1ccc(OC(=O)c2cccnc2)cc1)c1cccnc1 | -29
Nc1scc[n+]1CC(=O)c1ccc(Cl)cc1 | 5
CC1=NN(C(=O)CCc2ccccc2)C(O)(c2ccc(Br)cc2)C1 (centres undefined) | 2
NC(=O)C1(N2CCCCC2)CCN(C2CC(=O)N(c3ccc(Cl)cc3)C2=O)CC1 (centres undefined) | -84
CC1CCN(S(=O)(=O)c2ccc3c(c2)N(CC(=O)NCCN2CCCC2)C(=O)CS3)CC1 | -13
O=S(=O)(NCCN1CCN(S(=O)(=O)c2ccccc2)CC1)c1ccccc1 | -6
CN(C(=O)c1cc(-c2ccc(Cl)cc2)on1)c1ccccc1 | -13
CN1CCN(C(=O)c2ccc3c(c2)NC(=O)C(N2CCOCC2)S3)CC1 (centres undefined) | 4
O=C(O)c1ccc(S(=O)(=O)N2CCOCC2)cc1 | -2
O=C1c2ccccc2-c2c(Nc3ccccc3)c(=O)[nH]c3cccc1c23 | 92*
O=C(CC1CS(=O)(=O)CC1CC(=O)Nc1cccc(C(F)(F)F)c1)Nc1cccc(C(F)(F)F)c1 (centres undefined) | -3
CC(=O)Oc1ccc2ccccc2c1C=Nc1cc([N+](=O)[O-])ccc1C | 87*
COCCNc1ncnc2ccc(Br)cc12 | 8
CC(=O)Nc1ccc(Nc2ccccc2)c2c1C(=O)c1ccccc1C2=O | -15
CCCSc1nnc2c(n1)OC(c1cccc(C)n1)Nc1ccccc1-2 (centres undefined) | -5
CCN(CC)S(=O)(=O)c1ccc2oc(C(=O)Nc3cccc(C(F)(F)F)c3)c(C)c2c1 | -10
CCCCC1CCC(C(=O)Nc2c3c(nn2-c2ccc([N+](=O)[O-])cc2)CSC3)CC1 (centres undefined) | -5
CCN1C2=C(C(=O)CC(C)(C)C2)C(c2ccc(O)cc2)C2=C1CC(C)(C)CC2=O | 102*
O=C(CSc1nc2cc3c(cc2c(=O)n1Cc1ccco1)OCO3)c1ccc(Br)cc1 | -10
COc1cccc(CNC(=O)CCS(=O)(=O)c2ccc3c(c2)CC(C)N3C(C)=O)c1 (centres undefined) | 0
O=C(O)c1cc(N2C(=O)c3ccc([N+](=O)[O-])c4c([N+](=O)[O-])ccc(c34)C2=O)ccc1O | -32
SMILES | 14-3-3g Raf
CCN1/C(=C/c2ccc3cc(OC)ccc3[n+]2CC)Sc2ccc(Cl)cc21 | 12
Cc1cc(Br)c(O)c(C=Nc2ccc(N3CCOCC3)cc2)c1 | -83
Cc1ccccc1NC(=O)c1cc2ccccc2c(C=Nc2ccc([N+](=O)[O-])cc2O)c1O | -105
O=C(C(Cc1ccccc1)NS(=O)(=O)c1ccc(Br)s1)N1CCC(N2CCCCC2)CC1 (centres undefined) | -20
O=C1C2C(C(=O)N1c1ccc3ccccc3c1)C1C=CC2C12CC2 (centres undefined) | -8
CCCN1CNC(=S)N(c2ccccc2CC)C1 | -3
CCSc1nnc2c(n1)OC(c1ccc3ccccc3c1)Nc1ccccc1-2 (centres undefined) | 139*
CCc1c(-c2ccccc2)nc2ccccc2c1C(=O)NC(C)CC (centres undefined) | 2
COc1ccccc1NC(=O)c1cc2ccccc2c(C=Nc2ccc(NC(C)=O)cc2)c1O | 73*
C=CCSc1nnc2c(n1)OC(c1cccc(C)n1)Nc1ccccc1-2 (centres undefined) | -8
O=C1Nc2cc(C(=O)N3CCOCC3)ccc2SC1N1CCOCC1 (centres undefined) | 38*!
COc1ccc(C(=O)CSc2nnc(C3COc4ccccc4O3)n2-c2ccccc2)cc1 (centres undefined) | 2
C=CCOc1ccc(C2Nc3ccc(Br)cc3-c3nnc(SC)nc3O2)cc1 (centres undefined) | -84
O=C(CN(Cc1ccccc1)S(=O)(=O)c1ccc(F)cc1)NCc1ccccc1 | 3
Cc1nc2cc(C(=O)O)ccc2n1-c1ccccc1 | -3
Cc1ccc(CNS(=O)(=O)c2ccc(F)c(C(=O)Nc3ccc(C)c(C)c3)c2)cc1 | -7
Oc1ccc(Cl)cc1N=Cc1ccc(OCc2ccccc2)cc1 | -7
FC(F)(F)c1cc(-c2ccco2)nc(N2CCCCC2)n1 | 9
Cc1ccc(N=Cc2cc(Cl)cc([N+](=O)[O-])c2O)cc1Cl | 42*
C#CCN1C(=O)C(O)(CC(=O)c2ccc(C(C)(C)C)cc2)c2ccccc21 (centres undefined) | -43
Cc1cc(C)cc(-n2ccnc2SCC(=O)Nc2c(C)cc(C)cc2C)c1 | 1
Cc1cccc(C)c1N1C(=O)c2ccc([N+](=O)[O-])c3c([N+](=O)[O-])ccc(c23)C1=O | -20
COc1ccc(CNC(=O)Cn2cc3c(n2)CCCCC3)cc1 | 2
COc1ccccc1NC(=O)c1c(NC(=O)C(C)(C)C)sc2c1CCC(C)C2 (centres undefined) | -14
CC1CCN(S(=O)(=O)c2ccc3[nH]cc(C(=O)NCc4ccccc4Cl)c(=O)c3c2)CC1 | -2
SMILES | 14-3-3g Raf
CCCCCCSc1nnc2c(n1)OC(C)Nc1ccccc1-2 (centres undefined) | 44*
O=C(CSc1nc2ccccc2s1)OCC(=O)N1c2ccccc2Sc2ccccc21 | -8
CCOC(=O)c1c(C)[nH]c(C(=O)CN2CCCCCC2)c1C | -24
Cc1ccc(CNC(=O)CCNC(=O)c2ccc(Br)o2)cc1 | -4
Cc1ccc(C)n1CCCCNC(=O)CC#N | -65
O=C(c1ccc(SCCN2CCOCC2)c([N+](=O)[O-])c1)N1CCOCC1 | -3
O=C(Cn1cc2c(n1)CCCC2)NCc1cccs1 | -4
COc1ccccc1-n1c(C)nc2cc(C(=O)O)ccc21 | 40*
CCCCCSc1nnc2c(n1)OC(c1cccc(C)n1)Nc1ccccc1-2 (centres undefined) | 36*
c1ccc(COCCOCCN2CCOCCOCCOCCOCCOCC2)cc1 | 119*
Cn1c(SCC(=O)c2ccc(Cl)cc2)nc2c(c1=O)C1(CCCC1)Cc1ccccc1-2 | -3
O=C(Nc1c2c(nn1-c1cccc(Cl)c1)CS(=O)(=O)C2)c1ccc(S(=O)(=O)N2CCOCC2)cc1 | -17
Cc1ccc(NC(=O)COc2ccccc2Cl)c(Br)c1 | -16
NC(=O)c1cc2c(ccc3ccccc32)oc1=Nc1ccc(Br)cc1 | 2
O=C(COc1ccc([N+](=O)[O-])cc1)Nc1ccccn1 | -13
CCCS(=O)(=O)N1N=C(c2ccc(NS(C)(=O)=O)cc2)CC1c1ccccc1F (centres undefined) | 71*
COc1ccc(C(=O)Nc2cccnc2)cc1OC | 47*
COC(=O)c1ccc(C2Nc3c(Cl)cccc3C3C=CCC32)cc1 (centres undefined) | -112
Cc1nc(N=Nc2ccc(C(=O)O)cc2)c(COP(=O)(O)O)c(C=O)c1O | 69*
COc1ccc(C=Nc2ccco2)cc1 | 32*
Cc1cc(I)ccc1NC(=O)c1cccc(F)c1 | -164

Screening results: PubChem BioAssay, Emory University Molecular Libraries Screening Center
